Inconclusive results are not listed. Where a call stands in place of a potency, no number is given. Active and inactive are the calls of the source. Unless noted, calls follow the shape of the dose curve; as a rule, active = well fitted curve in the direction sought with a large enough effect; inconclusive = small, poorly fitted or top-dose-only effect, or another doubt; inactive = no such curve, though single readings can be large; an effect the other way counts as inactive or inconclusive.
Tests used:
[1] = target: Galactokinase (Homo sapiens) (UniProt P51570); assay: qHTS Validation Assay for Inhibitors of Human Galactokinase (GALK) (AID 493189)
Method in brief: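 GALK (5 nM) with 35 uM ATP and 100 uM galactose in HEPES pH 8.0 with MgCl2, NaCl, DTT and BSA. Reaction ran 1 h at room temperature. Residual ATP read by Kinase-Glo Plus luminescence.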

[2] = Validation screen for small molecules that induce DNA re-replication in SW480 colon adenocarcinoma cells (AID 504364)
Method in brief: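 SW480 cells seeded at 250 per well were exposed to compound or DMSO for 48 hr at 37 C, 5% CO2, then stained with Hoechst for 40 min. DNA content per nucleus was imaged (405 nm ex, 500-530 nm em).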

[3] = target: Peptidyl-prolyl cis-trans isomerase NIMA-interacting 1 (Homo sapiens) (UniProt Q13526); assay: qHTS Validation Assay to Find Inhibitors of Pin1 (AID 504536; active = well fitted inhibition curve with a large enough effect in the polarisation, with a control signal flat, not every such curve was filed as active; the % refers to the polarisation)
Method in brief: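 Fluorescence polarization competition: compounds (titration) displace HiFluor-488-labeled Pin1-1b peptide from Pin1 (0.3 uM final) in pH 7.5 HEPES buffer with DTT, 10 min at room temperature; %Activity normalized to no-enzyme wells, curves fitted.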

[4] = target: Phosphoglycerate kinase, glycosomal (Trypanosoma brucei brucei) (UniProt P07378); assay: qHTS Validation Assay to Find Inhibitors of Phosphoglycerate Kinase (AID 504547)
Method in brief: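 Substrate/PGK mix plus compound; reaction started with GAPDH (100nM final) to form 1,3-BPG; 60 min RT; Kinase-Glo Plus 10 min; luminescence. TEA 100mM pH 7.6, MgCl2 5mM, Tween-20 0.01%.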

[5] = target: phosphoglycerate mutase (Leishmania major) (UniProt Q4Q090); assay: qHTS Validation Assay to Find Inhibitors of Phosphoglycerate Mutase (AID 504548);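 also: end-point luminescence from Kinase-GloPlus after the PGAM reaction; series mostly up to about 58 µM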
Method in brief: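 Inhibition of L. major PGAM was assessed by Kinase-GloPlus luminescence following a 45-minute room-temperature reaction with enzyme at 1.25nM final.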

[6] = target: Ubiquitin carboxyl-terminal hydrolase 1 (Homo sapiens) (UniProt O94782); assay: Inhibitors of USP1/UAF1: Pilot qHTS (AID 504865);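 also: rhodamine fluorescence freed from ubiquitin-rhodamine substrate followed over time; top concentration of the series differs between compounds; nearly all actives have a fitted effect of over 35% in size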
Method in brief: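 USP1/UAF1 complex at 1 nM preincubated 15 min at room temperature with compound, then Ub-Rho substrate added at 150 nM final. Fluorescence (480/540 nm) read kinetically in 50 mM HEPES pH 7.8, 0.5 mM EDTA, 1 mM TCEP, 0.1 mg/ml BSA, 0.01% Tween-20.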

[7] = qHTS for Inhibitors of ATXN expression: Validation of Cytotoxic Assay (AID 588349)
Method in brief: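 HEK293 cells were dosed with titrated compounds for 72 hr at 37 degrees C. Viability was read by CellTiter Glo luminescence, with intracellular ATP as the marker of cell survival.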

[8] = qHTS for Inhibitors of ATXN expression: Validation (AID 588378); also: nearly all actives have a fitted effect of over 75% in size; also: potency is read from the fitted curve at half-maximal effect
Method in brief: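 HEK293 cells carrying ATXN2-firefly luciferase reporter, treated with compound 24 h at 37 °C. Viability read first by CellTiter-Fluor (405/525 nm), then reporter expression by Bright-Glo luminescence; controls were a known ATXN2 expression inhibitor and a luciferase inhibitor.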

[9] = target: DNA dC->dU-editing enzyme APOBEC-3G (Homo sapiens) (UniProt Q9HC16); assay: qHTS for inhibitors of Vif-A3G interactions: Validation (AID 588379)
Method in brief: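 HeLa cells stably expressing Vif and A3G-eYFP, 700 cells/well, incubated overnight at 37 deg C, then exposed to compound overnight at 37 deg C. Inhibition of Vif-mediated degradation read as increased yellow fluorescence (Ex 488/Em 500-530) by laser-scanning cytometry.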

[10] = target: Glucocorticoid receptor (Homo sapiens) (UniProt P04150); assay: qHTS assay for small molecule agonists of glucocorticoid receptor signaling (AID 588532; active = well fitted curve in the direction sought with a large enough effect in the signal ratio, with a control signal flat; the % refers to the signal ratio); settings: HeLa MMTV-bla, beta-lactamase ratio, agonist, 18 h; hits give high values; percent of dexamethasone control, DMSO zero
Method in brief: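 MMTV-bla HeLa, beta-lactamase reporter; medium with 1% charcoal/dextran-stripped FBS; cpds up to 92 uM, 18 h, 37 C; CCF4 readout 460/530 nm; Hill fit → EC50, efficacy vs 0.1 uM dexamethasone = 100%.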

[11] = target: Glucocorticoid receptor (Homo sapiens) (UniProt P04150); assay: qHTS assay for small molecule antagonists of glucocorticoid receptor signaling (AID 588533; active = well fitted inhibition curve with a large enough effect in the signal ratio, with a control signal flat, not every such curve was filed as active; the % refers to the signal ratio;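 also: cells stimulated with 2 nM dexamethasone as agonist; potency is read from the fitted curve at half-maximal effect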)
Method in brief: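 Antagonist-mode qHTS: compound titrations added to GRE-bla HeLa cells, then dexamethasone 2 nM final; 18 h, 37 C. CCF4 FRET fluorescence normalized to dexamethasone and DMSO; IC50 from Hill fit.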

[12] = target: Peroxisome proliferator-activated receptor gamma (Homo sapiens) (UniProt P37231); assay: qHTS assay for small molecule antagonists of peroxisome proliferator-activated receptor gamma signaling (AID 588537; active = well fitted inhibition curve with a large enough effect in the signal ratio, with a control signal flat, not every such curve was filed as active; the % refers to the signal ratio; also: potency is read from the fitted curve at half-maximal effect)
Method in brief: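 PPAR-gamma-UAS-bla HEK293 cells (3000/well, 1% charcoal/dextran-stripped FBS) were preincubated 6-6.5 h at 37 C, given titrated compounds, then stimulated with 50 nM rosiglitazone for 16 h. Beta-lactamase activity was read with CCF4 dye; IC50 came from Hill fits.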

Peptidyl-prolyl cis-trans isomerase NIMA-interacting 1 (Homo sapiens), sequence (Q13526 whole entry, looked up): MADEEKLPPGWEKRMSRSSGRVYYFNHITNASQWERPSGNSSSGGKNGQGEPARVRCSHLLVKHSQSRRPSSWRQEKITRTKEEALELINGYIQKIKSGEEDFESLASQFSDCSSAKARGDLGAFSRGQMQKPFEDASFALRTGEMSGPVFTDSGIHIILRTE
Galactokinase (Homo sapiens), sequence (P51570 whole entry, looked up): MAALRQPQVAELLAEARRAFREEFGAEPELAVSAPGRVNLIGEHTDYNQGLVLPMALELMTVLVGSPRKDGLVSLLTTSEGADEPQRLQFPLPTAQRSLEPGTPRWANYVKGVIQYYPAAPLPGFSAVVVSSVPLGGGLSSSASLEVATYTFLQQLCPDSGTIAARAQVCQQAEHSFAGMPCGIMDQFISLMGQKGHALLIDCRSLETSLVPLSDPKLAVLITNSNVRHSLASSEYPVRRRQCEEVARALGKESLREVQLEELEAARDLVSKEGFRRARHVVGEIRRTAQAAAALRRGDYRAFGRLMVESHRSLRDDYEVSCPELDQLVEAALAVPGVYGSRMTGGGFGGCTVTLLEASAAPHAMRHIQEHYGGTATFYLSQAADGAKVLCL
Ubiquitin carboxyl-terminal hydrolase 1 (Homo sapiens), sequence (O94782 whole entry, looked up): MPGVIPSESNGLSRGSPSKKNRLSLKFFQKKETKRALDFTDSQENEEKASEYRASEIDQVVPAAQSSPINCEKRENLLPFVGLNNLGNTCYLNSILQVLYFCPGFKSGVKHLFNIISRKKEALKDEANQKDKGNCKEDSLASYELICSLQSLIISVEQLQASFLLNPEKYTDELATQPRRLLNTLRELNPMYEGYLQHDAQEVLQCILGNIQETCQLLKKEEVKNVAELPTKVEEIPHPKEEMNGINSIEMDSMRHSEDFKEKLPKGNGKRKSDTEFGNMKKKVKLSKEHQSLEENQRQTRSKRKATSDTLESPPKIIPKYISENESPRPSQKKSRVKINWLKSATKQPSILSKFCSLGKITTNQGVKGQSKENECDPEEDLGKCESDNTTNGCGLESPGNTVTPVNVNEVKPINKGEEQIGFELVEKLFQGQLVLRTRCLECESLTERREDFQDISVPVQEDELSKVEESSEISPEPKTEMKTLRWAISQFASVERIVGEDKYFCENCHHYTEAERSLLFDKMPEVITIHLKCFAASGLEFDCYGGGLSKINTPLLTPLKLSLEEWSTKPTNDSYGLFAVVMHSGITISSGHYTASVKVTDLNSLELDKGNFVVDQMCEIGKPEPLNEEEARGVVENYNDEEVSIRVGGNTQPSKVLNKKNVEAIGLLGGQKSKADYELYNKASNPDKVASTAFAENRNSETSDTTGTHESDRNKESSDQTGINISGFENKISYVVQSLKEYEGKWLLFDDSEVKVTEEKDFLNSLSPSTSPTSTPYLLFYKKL
Phosphoglycerate kinase, glycosomal (Trypanosoma brucei brucei), sequence (P07378 whole entry, looked up): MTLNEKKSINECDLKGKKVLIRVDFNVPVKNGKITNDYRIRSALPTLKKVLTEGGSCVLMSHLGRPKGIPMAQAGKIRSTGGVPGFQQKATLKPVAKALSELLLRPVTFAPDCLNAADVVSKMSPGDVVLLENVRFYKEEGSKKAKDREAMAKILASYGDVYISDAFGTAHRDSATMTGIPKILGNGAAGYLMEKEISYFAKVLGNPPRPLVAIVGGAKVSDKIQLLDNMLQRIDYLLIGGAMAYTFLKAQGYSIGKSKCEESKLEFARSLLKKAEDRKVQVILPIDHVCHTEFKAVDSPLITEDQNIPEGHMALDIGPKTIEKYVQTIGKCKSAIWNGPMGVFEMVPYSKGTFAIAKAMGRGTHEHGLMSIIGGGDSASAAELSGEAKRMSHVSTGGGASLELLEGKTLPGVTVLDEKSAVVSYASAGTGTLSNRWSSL
phosphoglycerate mutase (Leishmania major), sequence (Q4Q090 1-553): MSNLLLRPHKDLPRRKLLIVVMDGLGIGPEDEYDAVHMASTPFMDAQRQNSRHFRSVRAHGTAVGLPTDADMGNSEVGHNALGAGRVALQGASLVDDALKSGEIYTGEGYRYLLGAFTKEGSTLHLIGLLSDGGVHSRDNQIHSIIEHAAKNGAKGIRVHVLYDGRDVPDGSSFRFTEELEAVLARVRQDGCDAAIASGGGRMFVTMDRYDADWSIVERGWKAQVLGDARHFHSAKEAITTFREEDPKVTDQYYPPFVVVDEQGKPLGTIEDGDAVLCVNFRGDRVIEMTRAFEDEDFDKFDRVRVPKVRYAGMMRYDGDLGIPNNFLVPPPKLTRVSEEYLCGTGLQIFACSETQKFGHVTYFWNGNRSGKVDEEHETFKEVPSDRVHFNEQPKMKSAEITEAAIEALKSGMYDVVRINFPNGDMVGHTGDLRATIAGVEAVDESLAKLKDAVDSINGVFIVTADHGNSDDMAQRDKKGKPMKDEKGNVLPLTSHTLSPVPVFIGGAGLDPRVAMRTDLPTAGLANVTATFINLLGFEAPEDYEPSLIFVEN
DNA dC->dU-editing enzyme APOBEC-3G (Homo sapiens), sequence (Q9HC16 whole entry, looked up): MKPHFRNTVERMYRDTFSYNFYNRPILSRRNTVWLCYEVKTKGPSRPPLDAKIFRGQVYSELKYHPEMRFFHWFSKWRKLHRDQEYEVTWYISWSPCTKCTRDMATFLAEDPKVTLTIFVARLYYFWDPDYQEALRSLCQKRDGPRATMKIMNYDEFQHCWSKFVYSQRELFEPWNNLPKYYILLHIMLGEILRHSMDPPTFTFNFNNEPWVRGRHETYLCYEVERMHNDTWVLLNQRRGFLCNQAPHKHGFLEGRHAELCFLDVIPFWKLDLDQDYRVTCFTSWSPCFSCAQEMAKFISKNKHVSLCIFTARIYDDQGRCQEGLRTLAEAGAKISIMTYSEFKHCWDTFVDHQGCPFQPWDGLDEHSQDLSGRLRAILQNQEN
Glucocorticoid receptor (Homo sapiens), sequence (P04150 whole entry, looked up): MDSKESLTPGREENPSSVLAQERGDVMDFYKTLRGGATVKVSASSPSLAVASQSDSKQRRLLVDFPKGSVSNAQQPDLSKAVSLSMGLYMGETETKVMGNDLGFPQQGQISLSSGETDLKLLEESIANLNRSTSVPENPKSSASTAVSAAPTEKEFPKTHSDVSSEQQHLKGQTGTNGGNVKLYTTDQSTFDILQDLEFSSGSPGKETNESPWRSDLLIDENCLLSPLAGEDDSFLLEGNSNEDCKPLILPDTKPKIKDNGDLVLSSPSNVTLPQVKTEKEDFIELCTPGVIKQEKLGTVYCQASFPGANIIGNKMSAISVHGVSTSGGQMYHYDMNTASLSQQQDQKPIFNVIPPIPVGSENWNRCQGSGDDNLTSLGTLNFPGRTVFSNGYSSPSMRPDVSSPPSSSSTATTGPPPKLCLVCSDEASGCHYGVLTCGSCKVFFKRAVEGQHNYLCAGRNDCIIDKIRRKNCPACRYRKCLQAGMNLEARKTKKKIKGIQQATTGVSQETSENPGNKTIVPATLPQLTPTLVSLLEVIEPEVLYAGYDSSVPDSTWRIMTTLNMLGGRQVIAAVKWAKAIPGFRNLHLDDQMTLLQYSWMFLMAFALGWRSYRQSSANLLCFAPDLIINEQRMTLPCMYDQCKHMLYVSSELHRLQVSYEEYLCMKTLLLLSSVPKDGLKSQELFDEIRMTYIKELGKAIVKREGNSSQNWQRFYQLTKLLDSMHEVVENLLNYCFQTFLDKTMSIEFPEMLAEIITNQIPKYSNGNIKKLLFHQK
Peroxisome proliferator-activated receptor gamma (Homo sapiens), sequence (P37231 whole entry, looked up): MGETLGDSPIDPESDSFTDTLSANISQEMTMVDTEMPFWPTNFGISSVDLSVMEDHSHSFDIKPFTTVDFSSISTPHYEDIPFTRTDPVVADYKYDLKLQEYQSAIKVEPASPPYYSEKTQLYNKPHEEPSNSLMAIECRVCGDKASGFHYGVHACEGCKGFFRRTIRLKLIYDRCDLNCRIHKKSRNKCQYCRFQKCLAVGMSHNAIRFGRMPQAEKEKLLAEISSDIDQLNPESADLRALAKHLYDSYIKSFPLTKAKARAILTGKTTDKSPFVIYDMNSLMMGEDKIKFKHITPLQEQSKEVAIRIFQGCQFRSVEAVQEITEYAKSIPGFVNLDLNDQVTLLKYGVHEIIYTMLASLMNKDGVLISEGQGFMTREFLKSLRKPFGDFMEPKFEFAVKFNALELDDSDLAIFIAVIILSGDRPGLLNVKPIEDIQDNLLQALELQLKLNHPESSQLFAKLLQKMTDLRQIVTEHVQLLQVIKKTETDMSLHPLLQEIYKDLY

| Structure (SMILES) | outcome [1] | outcome [2] | outcome [3] | outcome [4] | outcome [5] | Potency [6] | outcome [7] | Potency [8] | outcome [9] | activation [10] | Potency [11] | Potency [12] |
| --- | --- | --- | --- | --- | --- | --- | --- | --- | --- | --- | --- | --- |
| CC1(C)CCC(NC(=O)[C@@H](N)CCC(=O)O)CC1 | inactive | inactive | inactive | inactive | inactive | inactive | inactive | inactive |  |  |  |  |
| CCCC1O[C@@H]2C[C@H]3[C@@H]4CCC5=CC(=O)C=C[C@]5(C)[C@H]4[C@@H](O)C[C@]3(C)[C@]2(C(=O)CO)O1 (some centres undefined) |  |  | inactive | inactive | inactive | inactive | inactive | inactive |  |  |  |  |
| C[N+]1(CCCCC[N+]2(C)CCCC2)CCCC1 | inactive | inactive | inactive | inactive | inactive | inactive | inactive | inactive |  |  |  |  |
| CC(C)COC(=O)OCN1C(=O)CN(CCN2CC(=O)N(COC(=O)OCC(C)C)C(=O)C2)CC1=O | inactive |  | inactive | inactive | inactive | inactive | inactive | inactive |  |  |  |  |
| CN1C2CCC1CC(OC(=O)c1c[nH]c3ccccc13)C2 (centres undefined) | inactive | inactive | inactive | inactive | inactive | inactive |  |  |  |  |  |  |
| Nc1cc(Cl)c(NC2=NCCN2)c(Cl)c1 | inactive | inactive | inactive | inactive | inactive | inactive | inactive | inactive |  |  |  |  |
| N[C@H](CO)C(=O)O | inactive | inactive | inactive | inactive | inactive | inactive | inactive | inactive |  |  |  |  |
| COc1cc(NS(C)(=O)=O)ccc1Nc1c2ccccc2nc2ccccc12 | inactive | inactive | inactive | inactive | inactive |  |  | 0.355 µM (active) |  |  |  |  |
| C1CCc2nnnn2CC1 | inactive | inactive | inactive | inactive | inactive | inactive | inactive | inactive |  |  |  |  |
| CCC(NC(C)C)C(O)c1ccc(O)c(O)c1 (centres undefined) | inactive | inactive | inactive | inactive |  | inactive | inactive |  |  |  |  |  |
| CC(C)NC[C@@H](O)COc1cccc2ccccc12 |  | inactive |  |  |  | inactive |  |  | inactive |  |  |  |
| C[C@]12CCC(=O)C=C1CC[C@H]1[C@@H]3CC[C@](O)(C(=O)CO)[C@@]3(C)C[C@H](O)[C@@]12F |  |  |  |  |  | inactive |  |  |  |  |  |  |
| COC(=O)[C@H]1[C@H]2C[C@H]3c4[nH]c5ccccc5c4CCN3C[C@H]2CC[C@@H]1O | inactive | inactive | inactive | inactive | inactive | inactive | inactive | inactive |  |  |  |  |
| CC(=O)O[C@H]1C[C@@H]2CC[C@@H]3[C@H](CC[C@@]4(C)[C@H]3C[C@H]([N+]3(C)CCCCC3)[C@@H]4OC(C)=O)[C@@]2(C)C[C@@H]1[N+]1(C)CCCCC1 |  |  | inactive | inactive | inactive |  | inactive | inactive |  |  |  |  |
| C[C@@H]1C(=O)NC2=Nc3cccc(Cl)c3CN21 | inactive | inactive | inactive | inactive | inactive | inactive | inactive | inactive |  |  |  |  |
| CN=C(NC#N)Nc1ccc(C2=NNC(=O)CC2C)cc1 (centres undefined) | inactive | inactive |  |  |  | inactive |  |  | inactive |  |  |  |
| N[C@@H](Cc1cnc[nH]1)C(=O)O | inactive | inactive | inactive | inactive | inactive | inactive | inactive | inactive |  |  |  |  |
| O=C(O)c1cc2cc(Cc3cccnc3)ccc2o1 | inactive | inactive | inactive | inactive | inactive | inactive | inactive | inactive |  |  |  |  |
| CCCn1c(=O)[nH]c(=O)c2[nH]cnc21 | inactive | inactive | inactive | inactive | inactive | inactive | inactive | inactive |  |  |  |  |
| C[C@]12CC[C@@H]3c4ccc(O)cc4CC[C@H]3[C@@H]1CC[C@@H]2O | inactive | inactive | inactive | inactive | inactive | inactive |  | inactive |  | -6.54% (inactive) | 7.08 µM (active) | 39.8 µM (active) |

— PubChem BioAssay (NCATS)
